# Many of the other results were omitted from the sample, so the strongest signals are more common in it than they were.
# Columns and labels:
# Assay in all cases: glycan array binding signal (z-score within array); higher = stronger binding
# Conditions in all cases: glycan notation: IUPAC condensed, linker removed
# [1] = target: Fuc(a1-2)Gal(b1-3)[Fuc(a1-4)]GlcNAc(b1-2)Man(a1-3)[Fuc(a1-2)Gal(b1-3)[Fuc(a1-4)]GlcNAc(b1-2)Man(a1-6)]Man(b1-4)GlcNAc(b1-4)GlcNAc
# In short: (§1)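 Glycan array binding is given as a within-array Z-score, which can be read as non-binding when negative. The arrays, 3228 of them, came from the Consortium for Functional Glycomics database and were retained only where the protein sequence was available. Z-scores were averaged across arrays of the same protein sequence at different concentrations or buffers and across linkers.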
# [2] = target: Fuc(a1-2)Gal(b1-3)[Fuc(a1-4)]GlcNAc(b1-3)[Gal(b1-4)GlcNAc(b1-6)]Gal(b1-4)Glc
# In short: as §1
# [3] = target: Fuc(a1-2)Gal(b1-4)GlcNAc(b1-3)Gal(b1-4)GlcNAc(b1-3)Gal(b1-4)GlcNAc
# In short: as §1
# [4] = target: Fuc(a1-2)[Gal(a1-3)]Gal(b1-4)GlcNAc(b1-2)Man(a1-3)[Fuc(a1-2)[Gal(a1-3)]Gal(b1-4)GlcNAc(b1-2)Man(a1-6)]Man(b1-4)GlcNAc(b1-4)[Fuc(a1-6)]GlcNAc
# In short: as §1
# [5] = target: Fuc(a1-2)[Gal(a1-3)]Gal(b1-4)[Fuc(a1-3)]GlcNAc
# In short: as §1
# [6] = target: Fuc(a1-3)[Gal(b1-4)]Glc6S
# In short: as §1
# [7] = target: Fuc(a1-3)[Gal(b1-4)]GlcNAc(b1-4)Gal(b1-4)[Fuc(a1-3)]GlcNAc(b1-4)Gal(b1-4)[Fuc(a1-3)]GlcNAc
# In short: as §1
# [8] = target: Fuc(a1-4)GlcNAc
# In short: as §1
# [9] = target: Gal(a1-4)Gal(b1-3)GlcNAc(b1-2)Man(a1-3)[Gal(a1-4)Gal(b1-3)GlcNAc(b1-2)Man(a1-6)]Man(b1-4)GlcNAc(b1-4)GlcNAc
# In short: as §1
# [10] = target: Gal(a1-4)Gal(b1-4)Glc
# In short: as §1
# [11] = target: Gal(b1-3)Gal(b1-4)GlcNAc
# In short: as §1
# [12] = target: Gal(b1-4)GlcNAc(b1-2)[Gal(b1-4)GlcNAc(b1-6)]Man(a1-6)[Gal(b1-4)GlcNAc(b1-2)Man(a1-3)]Man(b1-4)GlcNAc(b1-4)GlcNAc
# In short: as §1
# [13] = target: Gal(b1-4)GlcNAc(b1-3)[Gal(b1-4)GlcNAc(b1-6)]Gal(b1-4)GlcNAc
# In short: as §1
# [14] = target: Gal(b1-4)GlcNAc(b1-3)[Gal(b1-4)GlcNAc(b1-6)]GalNAc
# In short: as §1
# [15] = target: Gal6S(b1-4)Glc6S
# In short: as §1
# [16] = target: GalNAc(a1-3)Fuc(a1-2)Gal(b1-4)GlcNAc(b1-3)[GalNAc(a1-3)Fuc(a1-2)Gal(b1-4)GlcNAc(b1-6)]GalNAc
# In short: as §1
# [17] = target: GalNAc(b1-3)Gal(a1-6)Gal(b1-4)Glc
# In short: as §1
# [18] = target: GalNAc(b1-3)GalNAc
# In short: as §1
# [19] = target: Glc(a1-6)Glc(a1-6)Glc(a1-6)Glc
# In short: as §1
# [20] = target: GlcA(b1-3)Gal
# In short: as §1
# [21] = target: GlcNAc(b1-3)Gal(b1-3)GalNAc
# In short: as §1
# [22] = target: GlcNAc(b1-3)GalNAc
# In short: as §1
# [23] = target: GlcNAc(b1-3)[GlcNAc(b1-6)]GalNAc
# In short: as §1
# [24] = target: GlcNAc(b1-4)GlcNAc
# In short: as §1
# [25] = target: GlcNAc3Prop(b1-4)GlcNAc
# In short: as §1
# [26] = target: Man(a1-2)Man(a1-3)[Man(a1-2)Man(a1-6)]Man(a1-6)[Man(a1-2)Man(a1-2)Man(a1-3)]Man(b1-4)GlcNAc(b1-4)GlcNAc
# In short: as §1
# [27] = target: Neu5Ac(a2-3)Gal(b1-3)GalNAc(b1-4)[Neu5Ac(a2-3)]Gal(b1-4)Glc
# In short: as §1
# [28] = target: Neu5Ac(a2-3)Gal(b1-3)GlcNAc
# In short: as §1
# [29] = target: Neu5Ac(a2-3)Gal(b1-3)GlcNAc6S
# In short: as §1
# [30] = target: Neu5Ac(a2-3)Gal(b1-3)[Neu5Ac(a2-6)]GalNAc
# In short: as §1
# [31] = target: Neu5Ac(a2-3)Gal(b1-4)GlcNAc(b1-6)[Gal(b1-3)]GalNAc
# In short: as §1
# [32] = target: Neu5Ac(a2-3)Gal(b1-4)[Fuc(a1-3)]GlcNAc(b1-3)GalNAc
# In short: as §1
# [33] = target: Neu5Ac(a2-3)Gal(b1-4)[Fuc(a1-3)]GlcNAc(b1-6)[Gal(b1-3)]GalNAc
# In short: as §1
# [34] = target: Neu5Ac(a2-6)Gal(b1-4)GlcNAc(b1-2)Man(a1-6)[GlcNAc(b1-2)Man(a1-3)]Man(b1-4)GlcNAc(b1-4)GlcNAc
# In short: as §1
# [35] = target: Neu5Ac(a2-6)GlcNAc(b1-4)GlcNAc(b1-4)GlcNAc
# In short: as §1
# [36] = target: Neu5Ac(a2-8)Neu5Ac(a2-3)Gal(b1-4)Glc
# In short: as §1
# [37] = target: Neu5Ac(a2-8)Neu5Ac(a2-3)[Gal(b1-3)GalNAc(b1-4)]Gal(b1-4)Glc
# In short: as §1
binder,measurement,setting,value
"SefD (Salmonella enterica), Q9L6K6 (protein) GAYIIRGQNNSAHKLRIRIGGEDWQPDNSGIGMVSHSDFTNEFNIYYFGNGDIPVDTYLISIYATEIEL",glycan array binding signal (z-score),[1],-0.362
same,glycan array binding signal (z-score),[2],5.83
same,glycan array binding signal (z-score),[3],-0.043
same,glycan array binding signal (z-score),[4],-0.413
same,glycan array binding signal (z-score),[5],-0.401
same,glycan array binding signal (z-score),[6],-0.328
same,glycan array binding signal (z-score),[7],-0.46
same,glycan array binding signal (z-score),[8],2.37
same,glycan array binding signal (z-score),[9],-0.091
same,glycan array binding signal (z-score),[10],-0.442
same,glycan array binding signal (z-score),[11],2.24
same,glycan array binding signal (z-score),[12],0.127
same,glycan array binding signal (z-score),[13],-0.614
same,glycan array binding signal (z-score),[14],-0.441
same,glycan array binding signal (z-score),[15],-0.435
same,glycan array binding signal (z-score),[16],5.38
same,glycan array binding signal (z-score),[17],-0.631
same,glycan array binding signal (z-score),[18],-0.05
same,glycan array binding signal (z-score),[19],-0.319
same,glycan array binding signal (z-score),[20],-0.456
same,glycan array binding signal (z-score),[21],-0.29
same,glycan array binding signal (z-score),[22],-0.427
same,glycan array binding signal (z-score),[23],-0.43
same,glycan array binding signal (z-score),[24],0.15
same,glycan array binding signal (z-score),[25],6.32
same,glycan array binding signal (z-score),[26],-0.324
same,glycan array binding signal (z-score),[27],-0.395
same,glycan array binding signal (z-score),[28],-0.336
same,glycan array binding signal (z-score),[29],-0.237
same,glycan array binding signal (z-score),[30],2.7
same,glycan array binding signal (z-score),[31],3.13
same,glycan array binding signal (z-score),[32],11.3
same,glycan array binding signal (z-score),[33],-0.092
same,glycan array binding signal (z-score),[34],-0.228
same,glycan array binding signal (z-score),[35],-0.293
same,glycan array binding signal (z-score),[36],0.431
same,glycan array binding signal (z-score),[37],0.969
